In PubChem BioAssay (NCATS):
Values without a mark were called inactive. Active and inactive are the calls of the source. Calls follow the shape of the dose curve; as a rule, active = well fitted activation curve with a large enough effect; inconclusive = small, poorly fitted or top-dose-only effect; inactive = flat fitted curve, though single readings scatter.

Assay: Cellular Toxicity (caspase-3) N2a (AID 665);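 also: compound exposure lasted 16 h at 37 °C before readout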
Conditions: N2a cells, luminescence, normalized: DMSO 0%, 10 µM staurosporine 100%; series mostly up to 92.2 µM; caspase-3 activation: at the top concentration
From the text: NIH Chemical Genomics Center [NCGC]
NIH Molecular Libraries Screening Centers Network [MLSCN]
National Institutes of Environmental Health Sciences [NIEHS]
National Toxicology Program [NTP]
We have developed a 1536-well cell-based assay for quantitative high throughput screening (qHTS) against a number of cell lines to determine in vitro caspase 3/7 activity of small molecules. This particular assay uses the N2a cell line which is derived from mouse neuroblastoma.
NCGC Assay Protocol Summary:
The Caspase-Glo 3/7 assay (Promega) is a homogeneous method to measure caspase-3 and caspase-7 activities in cultured cells. The quantitation of caspase 3/7 activity is based on the cleavage of a peptide-aminoluciferin substrate. After caspase cleaves the substrate the free aminoluciferin is liberated and serves as the substrate of luciferase, which generates the light. The luminescent signal is proportional to the amount of caspase 3/7 activity present.
Using the Caspase-Glo 3/7 assay, the amount of caspase 3/7 activity was measured in the N2a cells with complete culture medium following compound treatment for 16 hours. The assay was performed in opaque white 1536-well plates. In the screen, staurosporine and doxorubicin were used as positive controls. Library compounds were measured for their ability to cause the activation of caspase 3/7 in the cell line, as reflected by an increase in luminescence signal, in a concentration-dependent manner. Data were normalized to the controls for basal activity (DMSO only) and 100% stimulation (10 uM staurosporine). AC50 values were determined from concentration-response data modeled with the standard Hill equation.
qHTS protocol for caspase 3/7 assay in mouse N2a cell line
[Step] [Parameter] [Value] [Description]
1. Reagent; 5 uL; 1500 mouse N2a cells/well
2. Time; 5 hr; 37 °C incubation
4. Controls; 23 nL; doxorubicin 7 pM to 100 uM & staurosporine 1.4 pM to 20 uM
5. Time; 16 hr; 37 °C incubation
6. Reagent; 5 uL; Caspase-Glo 3/7 reagent
7. Time; 1 hr; Room Temperature
8. Detection; Luminescence; Viewlux plate reader
Keywords: caspase 3/7, apoptosis, mouse N2a cell line, luminescence, NTPHTS, NTPHTS_NCGC, NIEHS, EPA, DSSTox, MLSMR, MLSCN, NIH Roadmap, qHTS, NCGC

Structure (SMILES) | caspase-3 activation [%] | outcome
CNCC(O)c1ccc(O)cc1 (stereo unspecified) | -0.737 | 
Oc1ccccc1-c1ccccc1 | 0.936 | 
Oc1cccc2cccnc12 |  | inactive
Clc1ccc(COC(Cn2ccnc2)c2ccc(Cl)cc2Cl)cc1 (stereo unspecified) | 18.8 | 
N[C@@H](Cc1ccc(N(CCCl)CCCl)cc1)C(=O)O | 7.79 | 
Oc1ccc(Cl)cc1Cc1ccccc1 | 2.19 | 
CCCC(C)(COC(N)=O)COC(=O)NC(C)C (stereo unspecified) | 0.176 | 
c1ccc2c(c1)Nc1ccccc1S2 | -1.89 | 
CCOP(=S)(OCC)Oc1cc(C)nc(C(C)C)n1 | -1.79 | 
NCC(O)c1ccc(O)cc1 (stereo unspecified) | -2.2 | 
OCCOc1ccccc1 | -5.61 | 
